{"source": "PubChem BioAssay AID493169", "about": "(National Center for Advancing Translational Sciences (NCATS), 2011)", "note": "Results filed as inconclusive are left out. Activity calls are given as the source filed them. The call rests on the fitted dose curve; in most records, active means well fitted inhibition curve with a large enough effect; inconclusive means small, poorly fitted or top-dose-only effect; inactive means flat fitted curve, though single readings scatter. On the % scale 0 is the no-effect control and ±100 the full control effect; potency means the concentration at half of the fitted maximal effect.", "data": [{"assay": "CHOP2 Reporter Counterscreen Assay for Inhibitors of Ubiquitin-specific Protease USP2a;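 further: activated enterokinase alone at 50 pM in a cell-free format rather than USP2a or CHOP2; nearly all actives have a fitted effect of over 55% in size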", "conditions": "purified enterokinase, fluorogenic substrate, 485/531 nm; series mostly up to 38.3 µM; activity change, negative = inhibition: at the top concentration", "method_in_brief": "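Fluorescence (485/531 nm) read 10 min after adding 25nM reporter substrate to 50 pM activated EK preincubated 30 min RT with compound; Tris pH 8.0/CaCl2/CHAPS buffer. Data normalized to buffer-alone inhibition; concentration-response curves fitted.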", "values": [{"compound": "O=C(Oc1ccccc1C(=O)Nc1ccccc1)c1ccccc1Br", "activity change, negative = inhibition": "-2.06% (inactive)"}, {"compound": "CC1=CC(C)(C)N(C(=O)c2ccccc2)c2ccccc21", "activity change, negative = inhibition": "6.73% (inactive)"}, {"compound": "O=C1c2ccccc2CCC12N=NCC2c1ccc(Br)cc1", "note": "(configuration not stated)", "activity change, negative = inhibition": "-2.24% (inactive)"}, {"compound": "Cc1ccc(NC(=O)c2cc(-c3ccco3)nc3ccccc23)cc1S(=O)(=O)N1CCOCC1", "Potency": "7.08 µM (active)"}, {"compound": "CC(OC(=O)c1nsc(Cl)c1Cl)C(=O)NCc1ccco1", "note": "(configuration not stated)", "activity change, negative = inhibition": "-2.69% (inactive)"}, {"compound": "O=[N+]([O-])c1c(NCCO)cc(N2CCN(Cc3ccc4c(c3)OCO4)CC2)c2nonc12", "activity change, negative = inhibition": "-0.847% (inactive)"}, {"compound": "CCOc1ccccc1N1C(=O)CC(Nc2ccc(N3CCOCC3)cc2)C1=O", "note": "(configuration not stated)", "activity change, negative = inhibition": "-7.95% (inactive)"}, {"compound": "Cc1ccc(N2CCN(C(=O)CCc3nc4ccccc4[nH]3)CC2)c(C)c1", "activity change, negative = inhibition": "3.76% (inactive)"}, {"compound": "CC(C)(C)[C@H]1COC(=O)[C@@H](Cc2ccc(F)cc2)C/C=C\\C[C@@H](CC(=O)N[C@H](CO)Cc2ccccc2)C(=O)N1", "activity change, negative = inhibition": "-3.42% (inactive)"}, {"compound": "Cn1c(C(=O)N2CCN(Cc3ccc4c(c3)OCO4)CC2)cc2sccc21", "activity change, negative = inhibition": "2.17% (inactive)"}, {"compound": "Cc1ccccc1[C@@H]1C(C#N)=C(N)S[C@H]1C(=O)c1ccccc1", "activity change, negative = inhibition": "-0.33% (inactive)"}, {"compound": "COc1ccc2[nH]c(=O)c(CN(C)C(=O)C3CCCCC3)cc2c1", "activity change, negative = inhibition": "-2.09% (inactive)"}, {"compound": "O=C(Nc1ccccc1)c1cc(Cl)nc2ccccc12", "activity change, negative = inhibition": "2.73% (inactive)"}, {"compound": "CC(CN1CCCCC1)OC(=O)c1ccc(Cl)cc1", "note": "(configuration not stated)", "activity change, negative = inhibition": "0.866% (inactive)"}, {"compound": "COc1ccc(CNS(=O)(=O)c2ccc(S(=O)(=O)N3CCCCC3)cc2)cc1", "activity change, negative = inhibition": "5.66% (inactive)"}, {"compound": "CCOC(=O)N1CCN(CC(=O)n2c(C)c(C)c3ccccc32)CC1", "activity change, negative = inhibition": "-16.2% (inactive)"}, {"compound": "Cc1ccc(C)c(S(=O)(=O)N2CCN(C(=O)/C=C/c3ccco3)CC2)c1", "Potency": "11.2 µM (active)"}]}]}
